Compounds without any hit were thinned out: in the full panel of roughly 83,000, 20% have a hit.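 Step 1: grow cells in 96-well plates. Step 2: add test compound at a single concentration. Step 3: incubate 48 h. Step 4: record percent growth.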 A number with no mark means an inactive call. The source made the active and inactive calls.
Each molecule was assayed on SK-MEL-2 melanoma (assay: NCI-60 one-dose screen, 48 h (100 = growth as untreated, 0 = no growth, -100 = all killed)). Settings: 10 µM unless noted.
Protocol: Growth inhibition of the SK-MEL-2 human tumor cell line is measured as a screen for anti-cancer activity. Cells are grown in 96 well plates and exposed to the test compound for 48 hours. Compounds are tested at a single concentration, which is 10^-5 M for most compounds. The reported endpoint is percent growth (GI% or GIPRCNT), where numbers from 0 - 100% represent growth inhibition, and numbers from -100% - 0 represent cell death. For example, a value of 40 represents 60% growth inhibition. A value of 0 means no net growth occurred over the course of the experiment. A value of -40 indicates 40% of cells at the beginning of the experiment died by the end of the experiment. A value of -100 means all cells are dead at the end of the experiment.
NCI-60 Human Tumor Cell Lines Screen was performed using the standard one-dose NCI protocol, which is described in more detail at https://dtp.cancer.gov/discovery_development/nci-60/default.htm.
Compounds with GIPRCNT values below 10 were considered active. Activity score was based on GIPRCNT using the following formula: […]
Score is 0 for GIPRCNT values of 100 or above, 50 for GIPRCNT values of 0, and 100 for GIPRCNT values of -100.

Row | Structure (SMILES) | growth
1 | OCCOSCCO | 106%
2 | CCCCCCCCC(=O)OCCCC(CCC(CCC1CCCO1)OC(=O)CCCCCCCC)OC(=O)CCCCCCCC (stereo not given) | 103%
3 | CC1=CC(=O)C=CC1(C)C(Cl)(Cl)Cl (stereo not given) | 87.5%
4 | OC(CSc1ccccc1)CN1CCN(c2ccc(Cl)cc2)CC1 (stereo not given) | 98.5%
5 | O=S(=O)(O)c1cnccn1 | 102%
6 | Oc1ccc2ccccc2c1N=Nc1nccs1 | 153%
7 | CC[n+]1ccc(Nc2ccc(NC(=O)c3ccc(Nc4cc[n+](CC)c5ccc([N+](=O)[O-])cc45)cc3)cc2)cc1 | 111%
8 | CC1C(c2ccccc2)OCCN1C(=S)Nc1ccc(S(=O)(=O)N2CCCCC2)cc1 (stereo not given) | 104%
9 | Oc1ccc(Nc2ccc3ccccc3c2)cc1 | 62.4%
10 | COc1ccc(C(Cn2ccnc2)Sc2ccc(Cl)c(Cl)c2)cc1 (stereo not given) | 104%
11 | NNc1cccc([N+](=O)[O-])c1 | 98%
12 | Oc1ccccc1N=Cc1ccccc1 | 82.4%
13 | CCc1cccc(CC)c1N1C(=O)C=CC1=O | 107%
14 | CCN(CC)CCNc1ccc([N+](=O)[O-])c2sc3ccccc3c(=O)c12 | 21.6%
15 | CCOC(=O)c1cc(CC)sc1NC(=O)CC(C)=O | 61.5%
16 | CN(C)CCN(C)CC(C)(C)C(=O)/C=C/c1ccc(Cl)c(Cl)c1 | -93.3% [100 µM] (active)
17 | O=C(O)c1ccc2c(c1)C(=O)c1ccccc1C2=O | 105%
18 | O=C(Nc1ccc(Cl)c(Cl)c1)OCc1ccco1 | 28.9%
19 | C/C(=N/NC(N)=S)c1ccc(C)cc1 | 101%
20 | CCCCCCCCCCCCCCCC[N+]1(C)CCCC1c1cccnc1 (stereo not given) | 98.1%

Row | Structure (SMILES) | growth
21 | O=C(Cc1nc2cc(Cl)c(Cl)cc2nc1CC(=O)c1cccnc1)c1cccnc1 | 113%
22 | CCOC(=O)c1c(C)[nH]c2ccc(O)cc12 | 97.9%
23 | COC(=O)C(=[N+]=[N-])C(=O)c1ccc([N+](=O)[O-])o1 | 95.5%
24 | COC(=O)c1cc([N+](=O)[O-])cc([N+](=O)[O-])c1Cl | 87.4%
25 | NC(=S)Nc1ccc2c(c1)Cc1ccccc1-2 | 89.6%
26 | CCOc1ccc(C(CN2CCOCC2)C(C)=O)cc1OC (stereo not given) | 111%
27 | CC(=O)N1CC(=O)NC1=S | 105%
28 | Oc1c(Cl)cc(Cl)cc1C=NCC1CCC(CN=Cc2cc(Cl)cc(Cl)c2O)CC1 (stereo not given) | 92.9%
29 | CCOC(=O)c1[nH]c(C#N)c(C(=O)OCC)c1C | 104%
30 | Clc1ccccc1C(c1ccccc1)(c1ccccc1)n1ccnc1 | 48.3%
31 | CC(O)C(O)C(O)C(O)C(O)C(=O)NNc1ccccc1 (stereo not given) | 106%
32 | COc1cccc2c1C(=O)c1c(O)c3c(c(O)c1C2=O)C[C@@](O)(C(=O)CO)C[C@@H]3OC1CC(OC(C)=O)C(OC(C)=O)C(C)O1 (stereo not given in full) | -0.534% (active)
33 | Nc1cc(-c2ccccc2)ccc1O | 120%
34 | OC(c1cc(C23CC4CC(CC(C4)C2)C3)nc2c(Cl)cc(Cl)cc12)C1CCCCN1 (stereo not given) | -73.5% (active)
35 | CCCOC(=O)c1nc(N(CC2CCCCC2)C(=O)NC)sc1/N=C/c1ccccc1 | -0.0368% (active)
36 | CC(/C=N/NC(N)=S)Cc1ccc(C(C)C)cc1 (stereo not given) | 54.4%
37 | O=[N+]([O-])c1ccc(C2N(Cc3ccc(Cl)cc3)CCN2Cc2ccc(Cl)cc2)cc1 | 101%
38 | Cc1ccc2c(c1)sc(-c1ccc(N(C)C)cc1)[n+]2C | 0.0539% (active)
39 | CC(=O)c1c(O)c(C)c(O)c2c1OC1=CC(=O)C(C(C)=O)C(=O)C12C (stereo not given) | 83.7%
40 | CN(Cc1ccccc1)c1ccc(SC#N)cc1 | 98.4%

From PubChem BioAssay (NCI)
